Calls of active or inactive are those of the source. The calls were made as follows: active = hit-call score of the fitted dose curve at least 0.9, where 1 is the maximum; inactive = score below 0.9.
Experiments:
Conditions in all cases: mRNA level, 48 h; actives raise or lower the signal
[1] = read-out: Tumor necrosis factor receptor superfamily member 6 (Homo sapiens) (UniProt P25445); assay: LTEA_HepaRG_FAS: Life Technologies and Expression Analysis (LTEA) Assay for Fas cell surface death receptor (FAS) using HepaRG (AID 2283447)
Outline: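 Differentiated HepaRG cells in serum-free induction medium were exposed 48 h to 8 half-log concentrations up to 100 uM in 0.5% DMSO, in duplicate. FAS mRNA was measured by qRT-PCR normalised to ACTB, GAPDH and POLR2A; bidirectional fit versus DMSO.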

[2] = read-out: Fatty acid synthase (Homo sapiens) (UniProt P49327); assay: LTEA_HepaRG_FASN: Life Technologies and Expression Analysis (LTEA) Assay for Fatty Acid Synthase (FASN) using HepaRG (AID 2283448)
Outline: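 Differentiated human HepaRG cells were exposed for 48 h in serum-free induction medium to eight half-log concentrations up to 100 uM in 0.5% DMSO, in duplicate. FASN mRNA was quantified by TaqMan qRT-PCR, normalized to ACTB/GAPDH/POLR2A, and fitted bidirectionally against DMSO.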

[3] = read-out: Cyclin D2 (CCND2), CCND2 (gene 894); assay: LTEA_HepaRG_CCND2: Life Technologies and Expression Analysis (LTEA) Assay for Cyclin D2 (CCND2) using HepaRG (AID 2283449);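 also: CCND2 transcript measured by TaqMan qRT-PCR and normalised to three housekeeping genes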
Outline: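 Chemicals in 0.5% DMSO, eight half-log concentrations from 100 uM top, were applied in duplicate for 48 h to human HepaRG cells in serum-free induction medium. CCND2 mRNA by TaqMan qRT-PCR, normalised to ACTB/GAPDH/POLR2A; bidirectional fit versus DMSO.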

[4] = read-out: Cyclin Dependent Kinase Inhibitor 1A (CDKN1A), CDKN1A (gene 1026); assay: LTEA_HepaRG_CDKN1A: Life Technologies and Expression Analysis (LTEA) Assay for Cyclin Dependent Kinase Inhibitor 1A (CDKN1A) using HepaRG (AID 2283450)
Outline: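 Gain or loss of CDKN1A transcript is scored by bidirectional fitting against 0.5% DMSO vehicle. Human HepaRG cultures receive chemicals for 48 h across an 8-point series peaking at 100 uM; expression comes from qRT-PCR.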

[5] = read-out: Cyclin D1 (CCND1), CCND1 (gene 595); assay: LTEA_HepaRG_CCND1: Life Technologies and Expression Analysis (LTEA) Assay for Cyclin D1 (CCND1) using HepaRG (AID 2283451);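 as to AC50: TaqMan qRT-PCR transcript level normalised to ACTB GAPDH and POLR2A housekeeping genes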
Outline: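 Expression change is measured by qRT-PCR in HepaRG cells after 48 h treatment across eight concentrations topping at 100 uM, with duplicate wells and DMSO (0.5%) serving as baseline for bidirectional fitting.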

[6] = read-out: catalase (CAT), CAT (gene 847); assay: LTEA_HepaRG_CAT: Life Technologies and Expression Analysis (LTEA) Assay for catalase (CAT) using HepaRG (AID 2283452);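 as to AC50: TaqMan qRT-PCR signal normalized to ACTB GAPDH and POLR2A housekeeping genes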
Outline: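 HepaRG cells in serum-free induction medium, 0.5% DMSO vehicle, exposed 48 h in duplicate over 8 half-log concentrations from 100 uM. CAT mRNA measured by qRT-PCR, normalized to ACTB, GAPDH, POLR2A; bidirectional fit versus DMSO.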

[7] = read-out: flavin-containing dimethylaniline monooxygenases 3 (FMO3), FMO3 (gene 2328); assay: LTEA_HepaRG_FMO3: Life Technologies and Expression Analysis (LTEA) Assay for flavin-containing dimethylaniline monooxygenases 3 (FMO3) using HepaRG (AID 2283453)
Outline: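 HepaRG, 48 h exposure, 8-pt half-log series from 100 uM, 0.5% DMSO vehicle, duplicates; FMO3 transcript by Fluidigm TaqMan qRT-PCR, housekeeping-normalized; gain/loss fit vs DMSO.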

[8] = read-out: Cytochrome P450 (CYP1A1), CYP1A1 (gene 1543); assay: LTEA_HepaRG_CYP1A1: Life Technologies and Expression Analysis (LTEA) Assay for Cytochrome P450 (CYP1A1) using HepaRG (AID 2283454)
Outline: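 Using HepaRG cultures with 0.5% DMSO as vehicle, eight-concentration exposures (max 100 uM) lasted 48 h. Transcript levels were measured by TaqMan qRT-PCR and normalized to ACTB, GAPDH and POLR2A.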

[9] = read-out: CFLAR gene, CFLAR (gene 8837); assay: LTEA_HepaRG_CFLAR: Life Technologies and Expression Analysis (LTEA) Assay for CFLAR gene using HepaRG (AID 2283455)
Outline: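 Differentiated HepaRG cells in serum-free induction medium were exposed 48 h in duplicate to eight half-log concentrations up to 100 uM in 0.5% DMSO; mRNA measured by TaqMan qRT-PCR, normalized to ACTB, GAPDH, POLR2A; bidirectional fitting versus DMSO.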

[10] = read-out: Forkhead box O1 (FOXO1), FOXO1 (gene 2308); assay: LTEA_HepaRG_FOXO1: Life Technologies and Expression Analysis (LTEA) Assay for Forkhead box O1 (FOXO1) using HepaRG (AID 2283456)
Outline: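 Differentiated HepaRG cells, in serum-free induction medium with 0.5% DMSO, exposed 48 h in duplicate to 8-point half-log series from 100 uM. FOXO1 mRNA measured by TaqMan qRT-PCR, normalized to ACTB, GAPDH, POLR2A; bidirectional fit versus DMSO.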

[11] = read-out: growth arrest and DNA damage 45 (GADD45A), GADD45A (gene 1647); assay: LTEA_HepaRG_GADD45A: Life Technologies and Expression Analysis (LTEA) Assay for growth arrest and DNA damage 45 (GADD45A) using HepaRG (AID 2283458)
Outline: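 Differentiated HepaRG cells were exposed in duplicate for 48 h in serum-free induction medium to 8-point half-log concentrations up to 100 uM in 0.5% DMSO. GADD45A mRNA was measured by TaqMan qRT-PCR, normalized to ACTB, GAPDH and POLR2A, with bidirectional fitting versus DMSO.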

[12] = read-out: Forkhead box O3 (FOXO3), FOXO3 (gene 2309); assay: LTEA_HepaRG_FOXO3: Life Technologies and Expression Analysis (LTEA) Assay for Forkhead box O3 (FOXO3) using HepaRG (AID 2283459)
Outline: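 Differentiated human HepaRG cells, 48 h post-plating, exposed in duplicate for 48 h in serum-free induction medium; 8-point half-log series from 100 uM in 0.5% DMSO. FOXO3 mRNA by TaqMan qRT-PCR, normalized to ACTB/GAPDH/POLR2A; bidirectional fit versus DMSO.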

[13] = read-out: ABC Transporter (ABCB1), ABCB1 (gene 5243); assay: LTEA_HepaRG_ABCB1: Life Technologies and Expression Analysis (LTEA) Assay for ABC Transporter (ABCB1) using HepaRG (AID 2283460)
Outline: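 HepaRG cells exposed in duplicate for 48 h in serum-free induction medium to eight half-log concentrations up to 100 uM in 0.5% DMSO. ABCB1 mRNA quantified by qRT-PCR, normalised to ACTB, GAPDH and POLR2A; fitted bidirectionally versus DMSO.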

[14] = read-out: growth arrest and DNA damage 45 (GADD45B), GADD45B (gene 4616); assay: LTEA_HepaRG_GADD45B: Life Technologies and Expression Analysis (LTEA) Assay for growth arrest and DNA damage 45 (GADD45B) using HepaRG (AID 2283461)
Outline: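 Human HepaRG monolayers receive chemicals for 48 h at eight half-log concentrations, highest 100 uM, in 0.5% DMSO. Expression is measured by TaqMan qRT-PCR and normalized to ACTB, GAPDH and POLR2A.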

[15] = read-out: ABC Transporter (ABCC3), ABCC3 (gene 8714); assay: LTEA_HepaRG_ABCC3: Life Technologies and Expression Analysis (LTEA) Assay for ABC Transporter (ABCC3) using HepaRG (AID 2283462)
Outline: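 Transcriptional change of ABCC3 in HepaRG after 48 h treatment, determined by qRT-PCR normalized to endogenous controls. Concentrations spanned eight half-log steps to 100 uM in 0.5% DMSO.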

[16] = read-out: ABC Transporter (ABCB11), ABCB11 (gene 8647); assay: LTEA_HepaRG_ABCB11: Life Technologies and Expression Analysis (LTEA) Assay for ABC Transporter (ABCB11) using HepaRG (AID 2283463)
Outline: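 Differentiated human HepaRG cells in serum-free induction medium, dosed in duplicate for 48 h. Eight-point half-log series from 100 uM in 0.5% DMSO; ABCB11 mRNA by qRT-PCR, normalized to ACTB, GAPDH, POLR2A, fitted bidirectionally versus DMSO.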

[17] = read-out: ABC Transporter (ABCC2), ABCC2 (gene 1244); assay: LTEA_HepaRG_ABCC2: Life Technologies and Expression Analysis (LTEA) Assay for ABC Transporter (ABCC2) using HepaRG (AID 2283464)
Outline: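 After plating and 48 h culture, HepaRG medium is replaced with serum-free induction medium and chemicals are added (8 concentrations, max 100 uM, 0.5% DMSO) for 48 h. Total RNA then undergoes qRT-PCR for ABCC2 with housekeeping normalization.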

[18] = read-out: Broad substrate specificity ATP-binding cassette transporter ABCG2 (Homo sapiens) (UniProt Q9UNQ0); assay: LTEA_HepaRG_ABCG2: Life Technologies and Expression Analysis (LTEA) Assay for ABC Transporter (ABCG2) using HepaRG (AID 2283465)
Outline: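 Differentiated HepaRG cells were exposed for 48 h in serum-free induction medium to 8 half-log concentrations, top 100 uM, in 0.5% DMSO. ABCG2 mRNA was measured by qRT-PCR, normalized to ACTB, GAPDH and POLR2A, with bidirectional fitting versus DMSO.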

Measured: AC50

Broad substrate specificity ATP-binding cassette transporter ABCG2 (Homo sapiens), sequence (Q9UNQ0 whole entry, looked up): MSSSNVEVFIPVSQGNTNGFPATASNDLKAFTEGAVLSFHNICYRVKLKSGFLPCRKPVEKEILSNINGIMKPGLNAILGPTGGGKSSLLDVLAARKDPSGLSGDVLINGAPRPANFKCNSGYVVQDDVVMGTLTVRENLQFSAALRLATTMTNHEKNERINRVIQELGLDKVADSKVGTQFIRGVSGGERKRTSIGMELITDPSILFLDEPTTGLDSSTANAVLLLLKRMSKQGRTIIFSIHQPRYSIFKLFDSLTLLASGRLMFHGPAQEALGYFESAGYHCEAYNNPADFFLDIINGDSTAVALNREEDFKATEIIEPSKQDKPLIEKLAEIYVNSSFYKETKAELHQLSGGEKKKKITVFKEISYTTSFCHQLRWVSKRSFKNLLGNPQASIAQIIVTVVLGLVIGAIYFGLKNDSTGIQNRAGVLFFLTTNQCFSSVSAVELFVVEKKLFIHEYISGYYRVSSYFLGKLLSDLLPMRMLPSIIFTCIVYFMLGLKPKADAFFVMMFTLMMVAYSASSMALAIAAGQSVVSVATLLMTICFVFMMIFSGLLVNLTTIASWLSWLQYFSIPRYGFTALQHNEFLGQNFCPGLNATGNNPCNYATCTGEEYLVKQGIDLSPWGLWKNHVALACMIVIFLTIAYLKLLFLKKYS
Fatty acid synthase (Homo sapiens), sequence (P49327 whole entry, looked up): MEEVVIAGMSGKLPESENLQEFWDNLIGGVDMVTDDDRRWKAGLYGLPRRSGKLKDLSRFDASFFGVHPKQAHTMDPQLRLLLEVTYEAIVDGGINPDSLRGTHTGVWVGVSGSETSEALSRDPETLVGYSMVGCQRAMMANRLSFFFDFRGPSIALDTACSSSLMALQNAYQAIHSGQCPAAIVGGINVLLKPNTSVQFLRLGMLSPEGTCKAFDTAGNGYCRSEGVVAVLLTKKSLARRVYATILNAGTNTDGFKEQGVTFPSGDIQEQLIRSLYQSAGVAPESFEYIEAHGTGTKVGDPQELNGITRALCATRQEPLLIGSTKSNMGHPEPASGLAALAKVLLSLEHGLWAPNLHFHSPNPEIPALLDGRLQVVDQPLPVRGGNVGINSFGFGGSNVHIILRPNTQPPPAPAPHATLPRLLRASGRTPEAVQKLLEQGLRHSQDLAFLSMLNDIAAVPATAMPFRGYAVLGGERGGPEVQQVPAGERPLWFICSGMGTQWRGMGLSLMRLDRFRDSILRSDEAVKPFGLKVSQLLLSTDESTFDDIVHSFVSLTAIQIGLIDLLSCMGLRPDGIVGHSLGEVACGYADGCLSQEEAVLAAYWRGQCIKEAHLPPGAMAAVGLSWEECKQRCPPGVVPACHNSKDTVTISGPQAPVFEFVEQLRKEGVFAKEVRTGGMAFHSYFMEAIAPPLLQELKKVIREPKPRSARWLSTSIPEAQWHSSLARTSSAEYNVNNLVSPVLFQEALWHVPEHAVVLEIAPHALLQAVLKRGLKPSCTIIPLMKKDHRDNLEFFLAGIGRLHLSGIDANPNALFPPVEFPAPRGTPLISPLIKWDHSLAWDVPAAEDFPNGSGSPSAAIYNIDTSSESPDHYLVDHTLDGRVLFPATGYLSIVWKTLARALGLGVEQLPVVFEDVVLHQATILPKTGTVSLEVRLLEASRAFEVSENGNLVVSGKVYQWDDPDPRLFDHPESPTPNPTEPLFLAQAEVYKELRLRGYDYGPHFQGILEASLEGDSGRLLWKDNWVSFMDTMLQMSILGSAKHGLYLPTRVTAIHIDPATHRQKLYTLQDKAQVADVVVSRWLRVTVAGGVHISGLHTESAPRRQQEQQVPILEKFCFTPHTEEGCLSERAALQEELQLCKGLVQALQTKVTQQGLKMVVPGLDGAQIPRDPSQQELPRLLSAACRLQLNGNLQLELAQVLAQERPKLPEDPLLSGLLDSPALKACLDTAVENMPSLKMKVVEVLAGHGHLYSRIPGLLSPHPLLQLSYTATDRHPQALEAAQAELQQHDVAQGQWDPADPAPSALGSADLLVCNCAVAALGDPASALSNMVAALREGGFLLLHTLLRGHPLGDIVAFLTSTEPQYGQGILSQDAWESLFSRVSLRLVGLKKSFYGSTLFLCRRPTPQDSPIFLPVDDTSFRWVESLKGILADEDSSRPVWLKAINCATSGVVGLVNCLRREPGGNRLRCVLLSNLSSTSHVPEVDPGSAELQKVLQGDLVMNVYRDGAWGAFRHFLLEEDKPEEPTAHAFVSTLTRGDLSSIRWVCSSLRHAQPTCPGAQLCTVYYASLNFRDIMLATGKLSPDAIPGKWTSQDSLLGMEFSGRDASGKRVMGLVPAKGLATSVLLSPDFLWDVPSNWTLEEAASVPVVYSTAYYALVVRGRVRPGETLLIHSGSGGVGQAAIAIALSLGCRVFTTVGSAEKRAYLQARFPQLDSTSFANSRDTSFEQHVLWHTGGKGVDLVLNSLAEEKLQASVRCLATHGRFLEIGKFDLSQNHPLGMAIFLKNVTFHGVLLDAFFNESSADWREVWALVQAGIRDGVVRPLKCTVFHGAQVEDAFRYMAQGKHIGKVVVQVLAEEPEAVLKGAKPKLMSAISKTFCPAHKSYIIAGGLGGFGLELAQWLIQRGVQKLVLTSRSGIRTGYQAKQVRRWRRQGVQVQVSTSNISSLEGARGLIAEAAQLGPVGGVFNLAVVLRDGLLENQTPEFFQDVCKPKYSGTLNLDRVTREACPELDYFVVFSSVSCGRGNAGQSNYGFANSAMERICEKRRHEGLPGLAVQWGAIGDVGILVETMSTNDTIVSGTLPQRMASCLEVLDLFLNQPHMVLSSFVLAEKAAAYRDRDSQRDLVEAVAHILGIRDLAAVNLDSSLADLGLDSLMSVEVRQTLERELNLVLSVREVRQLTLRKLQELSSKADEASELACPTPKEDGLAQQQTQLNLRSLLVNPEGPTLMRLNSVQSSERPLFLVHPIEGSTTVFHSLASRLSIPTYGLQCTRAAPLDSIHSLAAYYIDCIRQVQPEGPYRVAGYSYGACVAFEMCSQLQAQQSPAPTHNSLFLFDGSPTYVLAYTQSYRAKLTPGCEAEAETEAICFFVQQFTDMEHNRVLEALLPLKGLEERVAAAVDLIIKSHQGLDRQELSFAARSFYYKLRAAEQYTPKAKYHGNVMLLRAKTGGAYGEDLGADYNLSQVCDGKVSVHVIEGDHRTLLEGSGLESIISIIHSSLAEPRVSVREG

CCN(CC)CCO
inactive: [1] | [2] | [3] | [4] | [5] | [6] | [7] | [8] | [9] | [10] | [11] | [12] | [13] | [14] | [15] | [16] | [17] | [18]

ClC1=C(Cl)[C@]2(Cl)[C@H]3[C@H]([C@@H]4C=C[C@H]3C4)[C@@]1(Cl)C2(Cl)Cl
active: [2] 28.7 µM | [8] 38.3 µM | [18] 9.92 µM
inactive: [1] | [3] | [4] | [5] | [6] | [7] | [9] | [10] | [11] | [12] | [13] | [14] | [15] | [16]

Nc1cc(Cl)cc(C(=O)O)c1Cl
active: [8] 63.4 µM
inactive: [1] | [2] | [3] | [4] | [5] | [6] | [7] | [9] | [10] | [11] | [12] | [13] | [14] | [15] | [16] | [17] | [18]

Clc1ccccc1Cl
inactive: [1] | [2] | [3] | [4] | [5] | [6] | [7] | [8] | [9] | [10] | [11] | [12] | [13] | [14] | [15] | [16] | [17] | [18]

Clc1ccc(C(c2ccc(Cl)cc2)C(Cl)(Cl)Cl)cc1
active: [2] 66.6 µM | [7] 88.4 µM | [8] 9.54 µM | [13] 50 µM | [17] 4.19 µM | [18] 0.788 µM
inactive: [1] | [3] | [5] | [6] | [9] | [10] | [11] | [12] | [14] | [15] | [16]

O=[N+]([O-])C(Br)(CO)CO
active: [8] 50 µM
inactive: [1] | [2] | [3] | [5] | [6] | [7] | [9] | [10] | [11] | [12] | [13] | [14] | [15] | [16] | [17] | [18]

c1ccc(N=Nc2ccccc2)cc1
active: [8] 36.6 µM
inactive: [1] | [2] | [3] | [4] | [5] | [6] | [7] | [9] | [10] | [11] | [12] | [13] | [14] | [15] | [16] | [17] | [18]

COC(=O)c1ccccc1N
inactive: [1] | [2] | [3] | [5] | [6] | [7] | [8] | [9] | [10] | [11] | [12] | [13] | [14] | [15] | [16] | [17] | [18]

c1ccc(C2CO2)cc1 (configuration not stated)
inactive: [1] | [2] | [3] | [4] | [5] | [6] | [7] | [8] | [9] | [10] | [11] | [12] | [13] | [14] | [15] | [16] | [17] | [18]

OCCOCCO
inactive: [1] | [2] | [3] | [4] | [5] | [6] | [7] | [8] | [9] | [10] | [11] | [12] | [13] | [14] | [15] | [16] | [17] | [18]

COc1cc(C=O)cc2c1[C@H](COC(N)=O)[C@]1(OC(C)=O)ON2C[C@H]2[C@@H]1N2C(C)=O
active: [1] 88.1 µM | [3] 29.6 µM | [5] 50 µM | [6] 0.412 µM | [7] 76.5 µM | [8] 4.09 µM | [10] 3.75 µM | [11] 0.579 µM | [12] 3.8 µM | [13] 24.3 µM | [14] 92.3 µM | [15] 9.99 µM | [16] 0.38 µM
inactive: [2] | [4] | [9] | [17] | [18]

Nc1ccc([N+](=O)[O-])cc1
inactive: [1] | [2] | [3] | [5] | [6] | [7] | [9] | [10] | [11] | [12] | [13] | [14] | [15] | [16] | [17] | [18]
active: [8] 50 µM

CCC12COCN1COC2
active: [8] 50 µM
inactive: [1] | [2] | [3] | [4] | [5] | [6] | [7] | [9] | [10] | [11] | [12] | [13] | [14] | [15] | [16] | [17] | [18]

Oc1ccccc1Cl
inactive: [1] | [2] | [3] | [4] | [5] | [6] | [7] | [8] | [9] | [10] | [11] | [12] | [13] | [14] | [15] | [16] | [17] | [18]

Reference: PubChem BioAssay (EPA / NIEHS)
